Assay outcomes from PubChem BioAssay.
An excerpt weighted towards active compounds, which were near 2.2% of everything screened.
beta cell repl – inducers of MIN6 beta-cell proliferation, primary screen, ATP luminescence, uHTS; proliferation, % at 10 µM; AID 2380, 2010; MIN6 cells proliferation, ATPlite luminescence, 48 h; cells starved in 0.2% serum; 100% = growth in 10% serum; 0.29% of 330,000 active;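 active means compounds whose signal lies at least 3.5 SD above the mean of all wells on their plate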
Cardio protect – cardioprotection against H2O2-induced cell death, primary screen, uHTS, H9c2 cells, ATPLite luminescence; H9c2 cardiomyocytes, H2O2 injury protection, 2 h; 0.63% of 360,000 active; protection from H2O2 cell death, % at 20 µM; AID 588492, 2011;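 active means compounds giving at least 50% protection of heart cells from peroxide-induced death in the single-dose screen, raw or plate-pattern-corrected value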
Myeloid diff 2 – induction of myeloid progenitor differentiation, primary screen, cell-based, flow cytometry, MLPCN library; calls only at 10 µM; ER-HoxA9 myeloid progenitors, lysozyme-GFP differentiation; AID 624256, 2012; 1% of 360,000 active;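 active means normalized GFP-positive differentiation at or above the plate's own cutoff, the solvent-only control mean plus 3 SD; inconclusive means no clear call, values can overlap the other calls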;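 further: cells exposed to compound for four days before flow analysis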
hiPSC survival – enhancers of single-cell hiPSC survival, primary screen, ATPlite luminescence. 0.044% of 360,000 active. 100% = ROCK inhibitor wells, 0% = DMSO. AID 602274, 2012. survival enhancement, % at 20 µM; in the data active means survival enhancement above about 18%;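 further: cells exposed to compounds for 16 hours before the ATP read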
ABCB6 inh MLPCN – ABCB6 transporter inhibitors, primary screen, K562-ABCB6 cells, flow cytometry, MLPCN library | fluorescence ratio to DMSO, % at 10 µM | 0.19% of 360,000 active | AID 602162, 2011 | K562-ABCB6 porphyrin accumulation, 1 h; active compounds read low;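 active means fluorescence ratio to DMSO below 75%, the collection mean minus 3 SD; inconclusive means too few cells collected in the well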;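 further: signal is porphyrin accumulated inside mitochondria; lower ratio means ABCB6 inhibition with less porphyrin fluorescence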
Target sequence (Q9NP58 whole entry, looked up): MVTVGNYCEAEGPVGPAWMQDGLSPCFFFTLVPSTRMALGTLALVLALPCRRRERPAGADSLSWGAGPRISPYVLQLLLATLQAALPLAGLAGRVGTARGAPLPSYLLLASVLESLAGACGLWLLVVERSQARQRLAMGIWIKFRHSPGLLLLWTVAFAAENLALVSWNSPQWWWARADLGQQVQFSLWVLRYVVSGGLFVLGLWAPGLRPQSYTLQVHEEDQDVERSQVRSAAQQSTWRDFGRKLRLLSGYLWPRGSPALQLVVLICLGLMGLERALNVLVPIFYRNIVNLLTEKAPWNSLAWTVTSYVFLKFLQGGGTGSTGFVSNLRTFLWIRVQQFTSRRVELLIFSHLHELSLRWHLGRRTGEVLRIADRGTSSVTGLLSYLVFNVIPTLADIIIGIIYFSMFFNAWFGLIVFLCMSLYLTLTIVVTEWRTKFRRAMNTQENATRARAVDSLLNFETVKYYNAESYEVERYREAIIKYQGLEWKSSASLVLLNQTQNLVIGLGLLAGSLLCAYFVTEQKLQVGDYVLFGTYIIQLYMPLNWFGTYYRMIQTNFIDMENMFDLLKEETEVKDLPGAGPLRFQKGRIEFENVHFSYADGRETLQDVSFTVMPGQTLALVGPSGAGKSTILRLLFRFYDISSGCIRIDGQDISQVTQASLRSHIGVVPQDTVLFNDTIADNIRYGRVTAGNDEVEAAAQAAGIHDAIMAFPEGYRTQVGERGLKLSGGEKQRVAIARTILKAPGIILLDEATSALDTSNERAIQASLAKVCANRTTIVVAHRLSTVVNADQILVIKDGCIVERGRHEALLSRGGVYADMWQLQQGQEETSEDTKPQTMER
Myeloid diff CP1 – inducers of myeloid progenitor differentiation, confirmation, cell-based, GFP/Mac1 flow cytometry, cherry pick 01 | shares compounds with Myeloid diff 2 | ER-HoxA9 myeloid progenitors, GFP/Mac1 double-positive flow | calls only | 2% of 2,300 active;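 active means share of green or green-and-red cells above 9 and 9% in run 1 or 4 and 3% in run 2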
GFP autofluor – flagged as fluorescent in myeloid differentiation counter-screen; ER-HoxA9 myeloid progenitors, no estrogen, GFP autofluorescence flow cytometry; vehicle wells 0%, positive control 100%; fluorescence response, % (test concentration not listed); shares compounds with Myeloid diff 2; 7.4% of 2,300 active;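 active means over 5% cells positive for green fluorescent reporter, or over 2% positive for both it and APC stain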
Large screens that a line does not name were inactive (follow-up assays come after a bar, where shown).

Cc1cccc(C)c1NC(=O)C(=O)NCCc1c[nH]c2ccccc12	none
N#Cc1ccc(-c2ccc(F)cc2)nc1SCC(=O)Nc1sc2c(c1C#N)CCC2	none | Myeloid diff CP1 inactive | GFP autofluor inactive
COc1ccc(C(=O)CSc2ncnc3nc[nH]c23)cc1	Myeloid diff 2 active | Myeloid diff CP1 inactive | GFP autofluor inactive
Cc1onc(-c2ccccc2Cl)c1C(=O)NCc1ccccc1	none
Cc1ccc(C(=O)Nc2nc(-c3cc(Cl)sc3Cl)cs2)cc1	none
CSc1ccccc1NC(=O)Nc1ccc(Cl)cc1	none | Myeloid diff CP1 inactive | GFP autofluor inactive
CN1CCN(c2ccc(-c3cc(NC=O)c4ncc(-c5ccccc5)n4c3)cc2)CC1	none (no result: beta cell repl) | Myeloid diff CP1 inactive | GFP autofluor inactive
O=C(CCN1C(=O)c2ccccc2S1(=O)=O)Nc1ccc2c(c1)OCCO2	none | Myeloid diff CP1 inactive | GFP autofluor inactive
Cc1cccc(NC(=O)c2cc(NC(=O)c3ccco3)ccc2Cl)n1	none | Myeloid diff CP1 inactive | GFP autofluor inactive
COc1ccccc1-n1c(=S)sc2c(=O)n(Cc3ccco3)c(SC)nc21	none | Myeloid diff CP1 inactive | GFP autofluor inactive
O=C(CN1CCN(c2ncccn2)CC1)Nc1ccccc1-n1cccc1	Myeloid diff 2 active | Myeloid diff CP1 inactive | GFP autofluor inactive
CCOC(=O)N1CCN(C(=O)CSCC(=O)Nc2nc(-c3ccc(C)cc3)cs2)CC1	none | Myeloid diff CP1 inactive | GFP autofluor inactive
CC(C)CC(=O)c1c[nH]c(C(=O)NCCc2ccccn2)c1	none | Myeloid diff CP1 inactive | GFP autofluor inactive
COCCCn1c(=O)c2sccc2n2c(CCCC(=O)NCc3ccc(F)cc3)nnc12	none
Cn1cc(C(=O)c2ccc(Cl)cc2Cl)cc1C(=O)N/N=C(\N)COc1ccc(F)cc1	none
CCOC(=O)N1CCN(C(=O)c2ccc3c(c2)ncn3C2CCCC2)CC1	none | Myeloid diff CP1 inactive | GFP autofluor inactive
COc1ccc(CNC(=O)C[C@H]2C(=O)N(Cc3ccccc3)C[C@@H]2Cc2ccccc2)cc1	none
Cc1ccc(S(=O)(=O)N2CCN(S(=O)(=O)c3ccc(C)cc3)C3OCCOC32)cc1 (configuration not stated)	none | Myeloid diff CP1 inactive | GFP autofluor inactive
Cc1ccc(C(=O)NNC(=O)CSc2nnc(-c3ccncc3)n2-c2ccc(C)cc2)cc1	none | Myeloid diff CP1 inactive | GFP autofluor inactive
CCCC(C(=O)NC1CCCC1)N(Cc1ccc(OC)cc1)C(=O)c1snc(C(N)=O)c1N (configuration not stated)	none
COc1cccc(/C=C2\SC(=S)N(c3cccnc3)C2=O)c1OC	none
CCC(=O)Nc1ccc(/C(C)=N\NS(=O)(=O)c2ccc(C)cc2)cc1	Myeloid diff 2 active | Myeloid diff CP1 inactive | GFP autofluor inactive
CC1(C)C2CCC1(CS(=O)(=O)N1CCN(c3ccccc3F)CC1)C(=O)C2 (configuration not stated)	none
CCC(=Nc1ccccc1O)C1=C(O)CC(c2ccccc2)CC1=O (configuration not stated)	none | Myeloid diff CP1 inactive | GFP autofluor 6.6
CCOC(=O)c1ccc(NC(=O)Oc2cc(C)c(Cl)cc2C(C)C)cc1	none
COc1cc2c(cc1OC)C(c1cc3ccccc3oc1=O)=NC(C)(C)C2	none | Myeloid diff CP1 inactive | GFP autofluor inactive
O=C(COc1ccccc1)Nc1ncccn1	none
COc1ccc(/C=N/OCC(=O)NCC(C)C)c(OC)c1	none
Cc1cc(NC(=O)COc2ccc3c(C)c(C)c(=O)oc3c2)no1	none (no result: beta cell repl)
COC(=O)c1cnn(-c2ccc(F)cc2F)c1/C=N/NC(=S)NC(C)(C)C	none
